Measurements published in ChEMBL document CHEMBL3988442, “University of Dundee, Small-Polar-MMV Screening Library” (2021).

Each compound was assayed against T1, Aspartate--tRNA(Asp/Asn) ligase (Mycobacterium tuberculosis (strain ATCC 25618 / H37Rv)) (UniProt P9WFW3) (assay: Assay for Asp RNA synthetase-1 from Mycobacterium tuberculosis). Details: 30 µM.
T1 sequence (whole entry): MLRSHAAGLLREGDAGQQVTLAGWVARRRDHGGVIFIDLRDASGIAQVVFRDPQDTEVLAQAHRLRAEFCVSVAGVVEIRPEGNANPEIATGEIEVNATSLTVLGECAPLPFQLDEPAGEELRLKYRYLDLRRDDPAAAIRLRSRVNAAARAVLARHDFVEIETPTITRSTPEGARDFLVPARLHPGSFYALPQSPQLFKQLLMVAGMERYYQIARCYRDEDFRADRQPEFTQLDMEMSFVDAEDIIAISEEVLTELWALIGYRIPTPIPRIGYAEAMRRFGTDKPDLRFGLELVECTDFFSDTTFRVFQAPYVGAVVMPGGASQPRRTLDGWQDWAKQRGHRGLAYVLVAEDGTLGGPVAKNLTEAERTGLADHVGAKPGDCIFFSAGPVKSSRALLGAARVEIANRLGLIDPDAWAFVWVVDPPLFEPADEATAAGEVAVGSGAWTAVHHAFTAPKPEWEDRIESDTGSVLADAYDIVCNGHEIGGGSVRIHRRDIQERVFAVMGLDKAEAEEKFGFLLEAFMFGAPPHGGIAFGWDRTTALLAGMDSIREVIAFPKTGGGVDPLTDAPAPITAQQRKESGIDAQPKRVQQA
Assay type: functional
Set-up: scale not given: direction of the effect not stated beside the values

| SMILES | Percent Effect [%] |
| --- | --- |
| Cc1nccn1CCCC(=O)N1CCC(Nc2cccnn2)CC1 | -0.211 |
| N#Cc1ccccc1OCCN1CCCC1Cn1cccn1 (stereo not given) | -0.558 |
| CC(C)(C)C(O)CN1CCN(C(=O)c2cccc3[nH]ncc23)CC1 (stereo not given) | -5.46 |
| COc1cc(CNC2CCCc3c2cnn3C)cc(OC)c1 (stereo not given) | -0.657 |
| CN(C)C(=O)C1CCCN1CCCNC(=O)c1ccccc1F (stereo not given) | 7.07 |
| Cc1ccc(OCC(=O)NS(=O)(=O)c2cccnc2)cc1C | -2.57 |
| CCSc1ccc(C(=O)Nc2c(C)nn(C(C)C)c2C)cn1 | -2.39 |
| Cc1ncoc1C(=O)N1CCn2c(COCC3CC3)cnc2C1C (stereo not given) | 7.95 |
| Cn1cc(CN2CC[C@@H]3O[C@H](C(=O)N4CCOCC4)C[C@@H]32)cn1 | 0.521 |
| CN(CCNC(=O)c1scnc1Cl)c1ccccc1 | 2.87 |
| CNc1cc(N2CCCC2CNCc2ccc(Cl)o2)ncn1 (stereo not given) | -2.44 |
| Cn1c(CNc2c(F)cccc2-n2cccn2)cc(=O)n(C)c1=O | -0.864 |
| Cc1nc(C2CCCN2Cc2nc(C)c(C)o2)no1 (stereo not given) | -0.728 |
| Fc1ccc(-c2nnc(CN3CCOC(Cn4cncn4)C3)o2)cc1 (stereo not given) | 1.55 |
| CC(C)c1nnc2n1CCN(Cc1csc(CC(=O)N(C)C)n1)C2 | -7.04 |
| CCOC(=O)c1sc2ccsc2c1CNC(=O)CC | 1.08 |
| COC(=O)CNC(=O)CSCc1nc(O)c2c(C)c(C)sc2n1 | -0.261 |
| O=C(O)c1cc(S(=O)(=O)Nc2ccc(Cl)cc2)cc2c1OCCO2 | 0.0437 |
| Cc1nn(C)c(Cl)c1C(=O)NCC(c1ccsc1)N(C)C (stereo not given) | -6.11 |
| O=S(=O)(c1cccs1)N1CC[C@H](O)[C@@H]1Cc1ccncc1 | -0.474 |

| SMILES | Percent Effect [%] |
| --- | --- |
| CC(NC(=O)COc1ccc(F)cc1)c1nnc2n1CCCCC2 (stereo not given) | 8.46 |
| CN(C)C(=O)CSc1nnc(CCNC(=O)OC(C)(C)C)o1 | 2.93 |
| Cc1c[nH]c(CN(C)c2nc(C3CCCC3)nc3c2cnn3C)n1 | 0.0557 |
| O=C(c1ccccn1)N1Cc2nccn2CC(CN2CCOCC2)C1 (stereo not given) | 11.5 |
| Cc1cccc(-c2noc(CN3CC(n4cc(C)cn4)C3)n2)c1 | -0.577 |
| O=C(Nc1cccc(CNCc2csc(Br)c2)c1)C1CC1 | -0.759 |
| Cc1cnn(CC2CCCN2C(=O)CCc2ccsc2)c1 (stereo not given) | -3.37 |
| OC(CNCCn1cccn1)c1ccc(F)c(F)c1 (stereo not given) | -2.25 |
| CS(=O)(=O)N1CCOCC2(CN(Cc3ccsc3)CCO2)C1 (stereo not given) | -4.1 |
| CN(C)C(=O)CO[C@H]1CN(Cc2ccc(F)cc2)[C@@H]2CCCO[C@H]12 | 5.68 |
| COc1ccc(CNCC(C)Oc2ccccn2)cc1Br (stereo not given) | -3.54 |
| CN(C)c1cc2c(nn1)CCN(C(=O)C1CCc3ccccc31)C2 (stereo not given) | 5.85 |
| CCC1=N[C@@]2(CC[C@@H]3CN(C(=O)Nc4ccc(F)cc4)C[C@@H]32)C(=O)N1 | 0.408 |
| O=C(NCC1(CO)CC1)c1cccc2ccccc12 | -3.45 |
| CCn1nccc1CNC(=O)C(C)n1cc2c(n1)c(C)nn2C (stereo not given) | -5.02 |
| CCCn1nc2c(cc1=O)CN(Cc1cc(C)on1)CC2 | 10 |
| Cn1cc(C[C@H]2[C@@H](O)CCN2C(=O)C2CC=CC2)cn1 | 7.16 |
| CC(C)c1nc(CN2CCCN(Cc3nnc(C4CC4)o3)CC2)no1 | -3.22 |
| N#Cc1cnn(-c2ccc(C(=O)Nc3ccccn3)cc2)c1N | -3 |
| O=C(COc1coc(CN2CCOCC2)cc1=O)c1ccc(Cl)cc1 | 4.37 |

These compounds were tested against Shiga toxin 2 (Escherichia coli O157:H7) (UniProt P09385+P09386) (assay: E. coli 0.157:H7 Shiga Toxin SOP - stx2 screening assay). Details: 30 µM.
Assay type: functional
Set-up: scale not given: direction of the effect not stated beside the values

| SMILES | Percent Effect [%] |
| --- | --- |
| Cc1nccn1CCCC(=O)N1CCC(Nc2cccnn2)CC1 | -6.43 |
| N#Cc1ccccc1OCCN1CCCC1Cn1cccn1 (stereo not given) | 2.91 |
| CC(C)(C)C(O)CN1CCN(C(=O)c2cccc3[nH]ncc23)CC1 (stereo not given) | -5.59 |
| COc1cc(CNC2CCCc3c2cnn3C)cc(OC)c1 (stereo not given) | 18.7 |
| CN(C)C(=O)C1CCCN1CCCNC(=O)c1ccccc1F (stereo not given) | -18.5 |
| Cc1ccc(OCC(=O)NS(=O)(=O)c2cccnc2)cc1C | 26.6 |
| CCSc1ccc(C(=O)Nc2c(C)nn(C(C)C)c2C)cn1 | -37.7 |
| Cc1ncoc1C(=O)N1CCn2c(COCC3CC3)cnc2C1C (stereo not given) | -10.6 |
| Cn1cc(CN2CC[C@@H]3O[C@H](C(=O)N4CCOCC4)C[C@@H]32)cn1 | -23.7 |
| CN(CCNC(=O)c1scnc1Cl)c1ccccc1 | -17.4 |
| CNc1cc(N2CCCC2CNCc2ccc(Cl)o2)ncn1 (stereo not given) | 26.8 |
| Cn1c(CNc2c(F)cccc2-n2cccn2)cc(=O)n(C)c1=O | 0.236 |
| Cc1nc(C2CCCN2Cc2nc(C)c(C)o2)no1 (stereo not given) | 7.48 |
| Fc1ccc(-c2nnc(CN3CCOC(Cn4cncn4)C3)o2)cc1 (stereo not given) | -15.2 |
| CC(C)c1nnc2n1CCN(Cc1csc(CC(=O)N(C)C)n1)C2 | 18.3 |
| CCOC(=O)c1sc2ccsc2c1CNC(=O)CC | -9.72 |
| COC(=O)CNC(=O)CSCc1nc(O)c2c(C)c(C)sc2n1 | -18.2 |
| O=C(O)c1cc(S(=O)(=O)Nc2ccc(Cl)cc2)cc2c1OCCO2 | -7.1 |
| Cc1nn(C)c(Cl)c1C(=O)NCC(c1ccsc1)N(C)C (stereo not given) | -7.76 |
| O=S(=O)(c1cccs1)N1CC[C@H](O)[C@@H]1Cc1ccncc1 | 2.87 |

| SMILES | Percent Effect [%] |
| --- | --- |
| CC(NC(=O)COc1ccc(F)cc1)c1nnc2n1CCCCC2 (stereo not given) | 13.1 |
| CN(C)C(=O)CSc1nnc(CCNC(=O)OC(C)(C)C)o1 | -59.4 |
| Cc1c[nH]c(CN(C)c2nc(C3CCCC3)nc3c2cnn3C)n1 | -4.38 |
| O=C(c1ccccn1)N1Cc2nccn2CC(CN2CCOCC2)C1 (stereo not given) | -21.6 |
| Cc1cccc(-c2noc(CN3CC(n4cc(C)cn4)C3)n2)c1 | -2.34 |
| O=C(Nc1cccc(CNCc2csc(Br)c2)c1)C1CC1 | -73.7 |
| Cc1cnn(CC2CCCN2C(=O)CCc2ccsc2)c1 (stereo not given) | 14.6 |
| OC(CNCCn1cccn1)c1ccc(F)c(F)c1 (stereo not given) | -25.7 |
| CS(=O)(=O)N1CCOCC2(CN(Cc3ccsc3)CCO2)C1 (stereo not given) | 7.57 |
| CN(C)C(=O)CO[C@H]1CN(Cc2ccc(F)cc2)[C@@H]2CCCO[C@H]12 | -22 |
| COc1ccc(CNCC(C)Oc2ccccn2)cc1Br (stereo not given) | -30.6 |
| CN(C)c1cc2c(nn1)CCN(C(=O)C1CCc3ccccc31)C2 (stereo not given) | 5.96 |
| CCC1=N[C@@]2(CC[C@@H]3CN(C(=O)Nc4ccc(F)cc4)C[C@@H]32)C(=O)N1 | 5.29 |
| O=C(NCC1(CO)CC1)c1cccc2ccccc12 | -0.178 |
| CCn1nccc1CNC(=O)C(C)n1cc2c(n1)c(C)nn2C (stereo not given) | -29.4 |
| CCCn1nc2c(cc1=O)CN(Cc1cc(C)on1)CC2 | -9.16 |
| Cn1cc(C[C@H]2[C@@H](O)CCN2C(=O)C2CC=CC2)cn1 | -21.6 |
| CC(C)c1nc(CN2CCCN(Cc3nnc(C4CC4)o3)CC2)no1 | -24.4 |
| N#Cc1cnn(-c2ccc(C(=O)Nc3ccccn3)cc2)c1N | -40.7 |
| O=C(COc1coc(CN2CCOCC2)cc1=O)c1ccc(Cl)cc1 | -57.8 |
